Compound activity as filed in PubChem BioAssay.
Only some compounds are listed: those with a hit (about 2.7% of all), similar ones and a draw of the others.
IDE cell inh: inhibits human insulin-degrading enzyme in HEK cells; P14735; FAbetaB cleavage, fluorescence polarization; inhibition, % at 5.59 µM; 320,000 compounds, 0.41% hits;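 active means percent inhibition above the average of all tested compounds plus 3 SD, set per screening campaign, cut at about 16% in these data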;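 further: IDE supplied by intact live HEK cells; FP after avidin binding of uncleaved biotin substrate so inhibition keeps polarization high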
TMEM16A inh: mouse TMEM16A channel inhibition, primary screen. Q8BHY3. HEK293 TMEM16A/YFP iodide influx fluorescence, ionomycin. normalized B-score (activity score, 25-100; higher = stronger inhibition) at 10 µM. 310,000 compounds, 1.2% hits. AID 588511;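 active means ratio plate-corrected score three or more library SD toward inhibition, starting fluorescence score within five deviations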;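 further: score derived from kinetic fluorescence span divided by baseline fluorescence per well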
Target sequence (Q8BHY3 whole entry, looked up): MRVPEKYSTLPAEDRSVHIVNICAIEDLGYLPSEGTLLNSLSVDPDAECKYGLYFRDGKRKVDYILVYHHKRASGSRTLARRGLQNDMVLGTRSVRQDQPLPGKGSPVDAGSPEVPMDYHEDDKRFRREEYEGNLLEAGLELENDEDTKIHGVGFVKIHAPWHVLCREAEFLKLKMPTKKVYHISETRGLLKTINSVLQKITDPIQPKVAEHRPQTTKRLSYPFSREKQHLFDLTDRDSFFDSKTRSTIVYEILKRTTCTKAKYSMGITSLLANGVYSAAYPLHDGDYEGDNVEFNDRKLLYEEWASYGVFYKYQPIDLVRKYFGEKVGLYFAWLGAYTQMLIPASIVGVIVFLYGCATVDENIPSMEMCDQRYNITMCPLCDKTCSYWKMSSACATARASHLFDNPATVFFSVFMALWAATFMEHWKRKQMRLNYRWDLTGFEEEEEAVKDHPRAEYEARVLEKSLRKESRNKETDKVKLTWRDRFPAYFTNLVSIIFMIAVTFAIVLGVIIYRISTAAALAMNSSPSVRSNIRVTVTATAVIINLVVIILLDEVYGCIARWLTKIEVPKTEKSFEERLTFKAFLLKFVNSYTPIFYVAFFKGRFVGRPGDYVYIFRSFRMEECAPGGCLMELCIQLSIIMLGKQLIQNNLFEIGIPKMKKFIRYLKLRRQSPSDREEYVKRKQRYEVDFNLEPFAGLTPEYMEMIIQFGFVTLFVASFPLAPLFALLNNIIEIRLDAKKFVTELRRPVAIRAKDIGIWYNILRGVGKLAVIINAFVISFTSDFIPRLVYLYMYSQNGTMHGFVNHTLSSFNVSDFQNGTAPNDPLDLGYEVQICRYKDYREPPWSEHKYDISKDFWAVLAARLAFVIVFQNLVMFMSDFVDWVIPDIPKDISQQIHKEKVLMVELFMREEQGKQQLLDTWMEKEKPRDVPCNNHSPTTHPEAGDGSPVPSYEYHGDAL
CHT PAM: allosterically activates the human high affinity choline transporter | CHT-expressing cells, membrane potential dye, choline EC20; hits give high values; LV-AA mutant CHT in HEK293 cells | 310,000 compounds, 0.49% hits | B-score at 10 µM;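 active means initial fluorescence not abnormally high and integrated response B-score, plate-corrected, over 3 SD above library mean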
CHT block: inhibits the human high affinity choline transporter. 310,000 compounds, 0.86% hits. B-score at 10 µM. CHT-expressing cells, membrane potential dye, choline response; hits give low values. Q9GZV3;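 active means B-score over 3 SD under the library average, and starting fluorescence ratio not unusually high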;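 further: choline stimulus applied at its EC90 after an EC20 pre-addition; B-score computed on integrated fluorescence ratio after choline addition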
ANO1 activ: mouse TMEM16A channel activation, primary screen | B-score at 10 µM | HEK293 TMEM16A/YFP-H148Q/I152L, iodide quench fluorescence; hits give low values | 340,000 compounds, 0.3% hits | Q8BHY3 | AID 623877;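 active means fluorescence-ratio B-score plate-corrected deviation score at least 3 library SD below zero, with starting fluorescence score within 5 deviations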;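 further: channel opened by trigger with iodide after compound preincubation; score built on the fluorescence ratio of max minus min over baseline; more negative score means more quench and so TMEM16A activation or potentiation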
IDE act: boosts human insulin-degrading enzyme activity in HEK cells. AID 493087. FAbeta-B cleavage, fluorescence polarization; 0% vehicle, 100% cell-free pure enzyme wells. 340,000 compounds, 0.073% hits. P14735. activation, % at 5.96 µM;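 active means activation above the mean of all tested compounds plus 3 SD, set per screening campaign, cut at about 17% in these data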
CHT act confirm: confirmation of human choline transporter (CHT) activators; shares compounds with CHT PAM; CHT-expressing cells, membrane potential dye fluorescence (FDSS); % of choline EC20–EC90 response window; HEK293 expressing CHT LV-AA mutant; choline added at its EC20; activation, % at 10 µM; 2,500 compounds, 91% hits;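 active means primary screen active, with duplicate mean activation above negative control mean plus 3 SD, cut at about 11% in these data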
HEK293 MP dye: counter-screen for CHT activators: effect in parental HEK293 cells. ratio readout change at 10 µM, hits read low. 2,500 compounds, 62% hits. membrane potential dye fluorescence (FDSS); measured after EC20 choline addition. shares compounds with CHT PAM;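 active means duplicate-averaged ratio beyond 3 SD from buffer wells, up or down, though filed actives are nearly all decreases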
Large screens that a line does not name were inactive (follow-up assays come after a bar, where shown).

CC(Sc1nnc(-c2ccco2)n1N)C(=O)NCc1ccc2c(c1)OCO2 (centres undefined)	none (no result: IDE cell inh, TMEM16A inh, CHT PAM, CHT block)
CCCCCCCCCCCC(=O)NC(C(=O)O)C(O)c1ccccc1 (centres undefined)	none
COc1ccc(-c2nnc(SC(C)C(=O)NCc3ccc4c(c3)OCO4)n2Cc2ccco2)cc1 (centres undefined)	CHT PAM 16 | CHT act confirm 62 | HEK293 MP dye inactive
O=C(NCC(c1ccco1)N1CCCC1)c1cc2ccccc2s1 (centres undefined)	none (no result: TMEM16A inh, CHT PAM, CHT block)
CCCCN(CC)CCNC(=O)CN(C)S(=O)(=O)c1ccc2c(c1)c(=O)n(C)c(=O)n2C	none | CHT act confirm 32 | HEK293 MP dye -34
Cc1ccc2c(c1)c1c3n2CCN(CC(O)CNC(C)C)C3CCC1 (centres undefined)	none | CHT act confirm 17 | HEK293 MP dye -31
CN(C)c1cc[n+](Cc2c(Cl)cccc2Cl)cc1	CHT PAM 6.8 | CHT act confirm 43 | HEK293 MP dye -46
CC1CCN(CCCn2c(SCC(=O)Nc3ccccc3Cl)nc3ccccc3c2=O)CC1	CHT PAM 6.38 | CHT act confirm 51.7 | HEK293 MP dye -34.2
COc1ccc(NC(=O)CN(C)CC(=O)c2[nH]c(C)c(C(C)=O)c2C)cc1	none (no result: TMEM16A inh, CHT PAM, CHT block)
Cc1cnc(C(=O)Nc2ccc(OC(F)(F)F)cc2)cn1	none
CCCC12CN(C(=O)c3ccc([N+](=O)[O-])cc3)CC(C)(CN(C(=O)c3ccc([N+](=O)[O-])cc3)C1)C2=O	none (no result: IDE act) | CHT act confirm 45 | HEK293 MP dye inactive
Cc1cccc(CNc2ccc(C(CC(N)=O)NC(=O)c3ccccc3)cc2[N+](=O)[O-])c1 (centres undefined)	none
Nc1c(C2CCCCC2)c(=O)on1C(=O)c1ccccc1	none (no result: IDE cell inh, TMEM16A inh, CHT PAM, CHT block)
O=C(Nc1ccccc1C(=O)NCCc1ccccc1)c1cnccn1	none
Cc1nnc(Nc2ccc(C(=O)NCCO)cc2)c2ccccc12	none
Cc1cc(N/N=C/c2c[nH]c3ccccc23)c2ccccc2n1	none
CC(C)(C)OC(=O)NCCc1nnc(SCc2c(Cl)cccc2Cl)o1	none
Cc1cc(C)nc(NC(=O)c2cnc3sccn3c2=O)n1	CHT PAM 9.1 | CHT act confirm 52 | HEK293 MP dye -51
N#Cc1c(=O)c2nc(NCc3ccccc3)ncc2n2ccccc12	none | CHT act confirm 24 | HEK293 MP dye -40
Cc1cc(C)n2ncc(C(=O)NCc3cccnc3)c2n1	none | CHT act confirm 42 | HEK293 MP dye -38
CCCCOc1ncnc2c1[nH]c1ccccc12	none
N#CCSc1nnc2sc3ccccc3n12	none
CN(CC(=O)Nc1cccc(F)c1)C(=O)c1cc([N+](=O)[O-])ccc1N1CCCCC1	none | CHT act confirm 17 | HEK293 MP dye inactive
O=C(NCCCNC(=O)c1ccccn1)c1ccc(F)cc1	none
Cc1cc(NC(=O)CSc2ccc3nnc(-c4ccccn4)n3n2)no1	CHT PAM 8.08 | CHT act confirm 46.8 | HEK293 MP dye -43.3
Cc1nnc2c(N3CCN(CCO)CC3)nc3ccccc3n12	none | CHT act confirm 52 | HEK293 MP dye -50
COc1cc(NC(=O)CCN2CC(C)OC(C)C2)cc(OC)c1 (centres undefined)	none
Cc1ccn2c(Nc3ccccc3C)c(-c3cccnc3)nc2c1	none | CHT act confirm 40.7 | HEK293 MP dye -48.6
Cc1[nH]c2ccc3ncccc3c2c1C	CHT PAM 6.8 | CHT act confirm 30.2 | HEK293 MP dye -65.5
CN(CC(=O)Nc1ccc(F)c(F)c1F)C(=O)c1cc(-c2ccncc2)nc2ccccc12	none | CHT act confirm 40 | HEK293 MP dye inactive
Cc1ccc(-c2ccc(C#N)c(=O)n2CC(=O)N(C)C)cc1	none
N=C1C(c2ccc(Br)cc2)=C(O)C2CCc3ccccc3N12 (centres undefined)	CHT PAM 12.9 | CHT act confirm 55.0 | HEK293 MP dye -66.6
O=c1c2c(n3cnnc3n1-c1ccccc1)-c1ccccc1CC21CCCCC1	none
CC1(C)CC2CC(C)(CN2/C=N/c2sc3c(c2C#N)CC(C)(C)NC3(C)C)C1 (centres undefined)	CHT PAM 8 (no result: IDE act) | CHT act confirm 35 | HEK293 MP dye inactive
O=C(O)c1ccc(OS(=O)(=O)c2ccc(Cl)s2)c(Cl)c1	none (no result: TMEM16A inh, CHT PAM, CHT block)
CCc1cccc(OCCn2nc(C(=O)O)c3ccccc3c2=O)c1	none | CHT act confirm 30 | HEK293 MP dye inactive
O=C1N=C(N2CCCCC2)SC1=C1CCCCC1	none
CCCCCOc1ccc(Br)cc1/C(C)=N/NC1=NCCN1	CHT PAM 8.65 | CHT act confirm 55.0 | HEK293 MP dye inactive
Cc1ccccc1Nc1c(-c2ccc(N3CCOCC3)cc2)nc2cnccn12	CHT PAM 9.39 | CHT act confirm 29.1 | HEK293 MP dye -54.8
CC(=O)c1ccc(N2CCN(CC(=O)Nc3ccc4c(c3)OCCO4)CC2)cc1	none
c1ccc(CN2CCN(CCCNc3ccc4nnc(-c5ccccc5)n4n3)CC2)cc1	CHT PAM 7.8 | CHT act confirm 54 | HEK293 MP dye -48
COc1ccc([N+](=O)[O-])cc1NCC(=O)Nc1cc(S(=O)(=O)N2CCCCC2)ccc1C	none (no result: TMEM16A inh, CHT PAM, CHT block)
CCc1ccccc1NC(=O)N1CCCc2ccccc21	none (no result: IDE cell inh)
O=[N+]([O-])c1ccccc1-c1ccc(/C=N/n2cnnc2)o1	none
Cn1c(SCC(=O)NC2CC2)nnc1-c1ccc(Cl)cc1	none (no result: TMEM16A inh, CHT PAM, CHT block)
CCn1cc(C(=O)O)c(=O)c2cc(F)c(N3CCN(C(=S)NC(=O)c4ccc(OC)cc4)CC3)cc21	none
CSCCC(NS(=O)(=O)c1ccccc1)C(=O)OC(C)C(=O)Nc1ccc(Cl)cn1 (centres undefined)	none (no result: TMEM16A inh, CHT PAM, CHT block)
COCCCNC(=O)Cn1ccc(N)nc1=O	none (no result: TMEM16A inh, CHT PAM, CHT block)
Cn1c2ccc(F)cc2c2ncn(CCCN(CCO)CCO)c(=O)c21	none | CHT act confirm 50 | HEK293 MP dye -41
N#Cc1cc([N+](=O)[O-])ccc1NCCCn1ccnc1	CHT PAM 7.3 | CHT act confirm 62 | HEK293 MP dye -59
C=CCn1cc(C(=O)OCC)c(=O)c2ccc(F)cc21	none | CHT act confirm 37 | HEK293 MP dye -43
Cc1cc(=O)n2[nH]c(-c3ccc(F)cc3)cc2n1	none | CHT act confirm 42 | HEK293 MP dye -31
CN(C)CCSc1nnc2sc3ccccc3n12	CHT PAM 6.6 | CHT act confirm 58 | HEK293 MP dye -55
O=C(O)c1cc(N=Cc2c(O)c3ccccc3oc2=O)ccc1O	none (no result: IDE cell inh)
